Measurements reported in PubChem BioAssay.
The source made the active and inactive calls. Unless noted, the rule behind the calls is not given here.

Assays:
[1] = resazurin metabolic signal in HepG2 cells – cell-based, resazurin fluorescence, 24 h, PK04 Diversity Set, profiling panel (AID 1172); conditions: HepG2 viability, higher = more signal
[2] = budding yeast growth changes without added modifier – OD600, strain BY4716, 24 h, basal condition, primary screen (AID 1173); conditions: S. cerevisiae BY4716 growth, OD600, 24 h; higher = more signal, called active from +8 up or from −8 down
[3] = viability profiling in MM1S myeloma cells – cell-based, resazurin fluorescence, basal, 24 h, PK04 Diversity Set, profiling panel (AID 1174); conditions: higher = more signal, called active from +8 up or from −8 down;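 note: MM1S multiple myeloma cell line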
[4] = molecular target: Dihydroorotate dehydrogenase (quinone), mitochondrial (Plasmodium falciparum (isolate 3D7)) (UniProt Q08210); experiment: inhibition of P. falciparum DHODH – biochemical, C-terminal His tag, absorbance 600 nm, primary screen (AID 1175); conditions: PfDHODH enzyme, DCIP absorbance 600 nm; higher = more signal, called active from +8 up or from −8 down;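 note: recombinant parasite enzyme with a five histidine tag at its C terminus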
[5] = inhibition of PAO1 biofilm formation – strain PAO1, LB-PBS medium, absorbance 600 nm, primary screen (AID 1176); conditions: P. aeruginosa PAO1 growth/biofilm, A600, 12 h; higher = more signal
[6] = growth modulation of vineyard yeast isolate – strain RM11-1a, OD600, basal, 24 h, primary screen (AID 1177);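 note: cultures grown under basal conditions with no added stressor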; conditions: S. cerevisiae RM11-1a growth, OD600, 24 h; higher = more signal, called active from +8 up or from −8 down
[7] = growth of efflux-deficient E. coli DRC39 – strain DRC39, OD650, 24 h, E. coli filamentation inducers, primary screen (AID 1178);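 note: growth measured as culture turbidity by optical density at 650 nm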; conditions: E. coli DRC39 acrAB, higher = more signal, called active from +8 up or from −8 down
[8] = growth of efflux-deficient E. coli DRC39 – strain DRC39, OD650, 48 h, E. coli filamentation inducers, primary screen (AID 1179);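 note: screen aims at cell division blockers that make cells filament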; conditions: E. coli DRC39 delta-acrAB growth, higher = more signal, called active from +8 up or from −8 down
[9] = viability profiling in RPMI8226 myeloma cells – cell-based, resazurin fluorescence, basal, 24 h, PK04 Diversity Set, profiling panel (AID 1180); conditions: higher = more signal;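 note: RPMI8826 multiple myeloma cell line at 5000 cells per well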
[10] = molecular target: E3 ubiquitin-protein ligase XIAP (Homo sapiens) (UniProt P98170); experiment: small molecules binding XIAP protein – biophysical, small-molecule microarray, fluorescence 635 nm, primary screen (AID 1181); conditions: higher = more signal;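 note: score merges 667 nm emission and signal to noise over triplicate slides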
[11] = test system: XIP peptide (Xip251-270) binding; experiment: XIP fragment 251-270 binding compounds – biochemical, small-molecule microarray, fluorescence 635/667 nm, 0.1 µg/mL protein, primary screen (AID 1182); conditions: fluorescent protein binding, 635 nm, higher = more signal, called active from +8 up or from −8 down
XIP peptide (Xip251-270) = experiment: compounds binding XIP fragment 251-270 – biochemical, small-molecule microarray, fluorescence 635/667 nm, 0.5 µg/mL protein, primary screen (AID 1183); conditions: fluorescence 635 nm, higher = more signal
[12] = blood-stage malaria parasite viability loss – strain 3D7, DAPI fluorescence, 100 nL, primary screen (AID 1184);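 note: parasites grown inside human red blood cells in medium with human serum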; conditions: P. falciparum 3D7 growth, 3 d, higher = more signal
[13] = molecular target: Homeobox protein Hox-A13 (Mus musculus) (UniProt Q62424); experiment: disruptors of Hoxa13 oligonucleotide interaction – biochemical, fluorescence polarization, labeled oligonucleotide, primary screen (AID 1185); conditions: Hoxa13:DNA binding, 15 min, higher = more signal, called active from +8 up or from −8 down
[14] = blockers of DNA damage checkpoint Chk1 activation – imaging, HeLa, hydroxyurea, phospho-Chk1 antibody, percent positive cells, primary screen (AID 1186); conditions: hydroxyurea-induced phospho-Chk1 immunofluorescence imaging, higher = more signal
[15] = blockers of DNA damage checkpoint Chk1 activation – imaging, HeLa, hydroxyurea, phospho-Chk1 nuclear intensity, primary screen (AID 1187); conditions: hydroxyurea-induced phospho-Chk1 immunofluorescence imaging, higher = more signal

Chain of Homeobox protein Hox-A13 (Mus musculus) (Q62424 whole entry, looked up): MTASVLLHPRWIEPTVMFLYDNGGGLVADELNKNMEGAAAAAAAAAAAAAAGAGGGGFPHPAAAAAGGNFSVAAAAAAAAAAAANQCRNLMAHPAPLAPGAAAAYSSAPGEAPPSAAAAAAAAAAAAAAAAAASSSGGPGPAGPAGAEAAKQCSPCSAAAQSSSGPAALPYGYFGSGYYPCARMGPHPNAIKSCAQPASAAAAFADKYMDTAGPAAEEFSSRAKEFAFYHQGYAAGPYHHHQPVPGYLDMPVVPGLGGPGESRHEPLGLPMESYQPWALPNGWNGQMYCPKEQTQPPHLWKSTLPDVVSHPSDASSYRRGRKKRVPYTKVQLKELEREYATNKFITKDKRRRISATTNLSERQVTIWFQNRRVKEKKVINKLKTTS
Chain of E3 ubiquitin-protein ligase XIAP (Homo sapiens) (P98170 whole entry, looked up, the tested form may be a part): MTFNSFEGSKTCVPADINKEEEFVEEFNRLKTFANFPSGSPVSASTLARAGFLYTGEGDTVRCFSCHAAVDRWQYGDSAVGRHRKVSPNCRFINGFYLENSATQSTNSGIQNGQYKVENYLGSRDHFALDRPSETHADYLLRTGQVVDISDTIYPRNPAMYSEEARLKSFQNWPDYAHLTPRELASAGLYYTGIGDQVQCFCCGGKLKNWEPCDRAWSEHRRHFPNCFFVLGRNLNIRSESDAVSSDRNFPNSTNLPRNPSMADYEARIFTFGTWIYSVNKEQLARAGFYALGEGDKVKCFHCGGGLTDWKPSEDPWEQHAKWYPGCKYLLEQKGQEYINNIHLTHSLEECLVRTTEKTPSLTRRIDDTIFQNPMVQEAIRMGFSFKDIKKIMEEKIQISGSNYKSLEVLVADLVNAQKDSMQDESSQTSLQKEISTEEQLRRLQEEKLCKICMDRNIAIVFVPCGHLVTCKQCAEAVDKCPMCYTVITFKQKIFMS
Chain of Dihydroorotate dehydrogenase (quinone), mitochondrial (Plasmodium falciparum (isolate 3D7)) (Q08210 whole entry, looked up): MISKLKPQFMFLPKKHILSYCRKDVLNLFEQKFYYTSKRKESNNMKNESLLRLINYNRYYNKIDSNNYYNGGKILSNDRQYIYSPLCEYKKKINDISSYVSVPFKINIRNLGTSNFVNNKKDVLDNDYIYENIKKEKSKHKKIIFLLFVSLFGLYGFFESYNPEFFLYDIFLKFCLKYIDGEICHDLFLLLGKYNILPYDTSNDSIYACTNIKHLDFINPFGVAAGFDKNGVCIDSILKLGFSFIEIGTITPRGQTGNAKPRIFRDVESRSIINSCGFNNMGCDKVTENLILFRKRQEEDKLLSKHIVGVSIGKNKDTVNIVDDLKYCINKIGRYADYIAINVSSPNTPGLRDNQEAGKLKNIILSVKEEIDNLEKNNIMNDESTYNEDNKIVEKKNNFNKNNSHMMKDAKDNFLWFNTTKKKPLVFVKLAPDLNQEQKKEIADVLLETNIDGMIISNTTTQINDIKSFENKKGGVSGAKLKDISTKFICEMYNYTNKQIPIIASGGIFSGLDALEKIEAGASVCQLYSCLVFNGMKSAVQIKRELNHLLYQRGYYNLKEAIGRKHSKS

| SMILES | z-score [1] | z-score [2] | z-score [3] | composite z-score [4] | z-score [5] | z-score [6] | z-score [7] | z-score [8] | z-score [9] | composite z-score [10] | composite z-score [11] | composite z-score (XIP peptide (Xip251-270)) | z-score [12] | z-score [13] | z-score [14] | z-score [15] |
| --- | --- | --- | --- | --- | --- | --- | --- | --- | --- | --- | --- | --- | --- | --- | --- | --- |
| O=C(CCN1CCOCC1)c1cccc(O)c1 | 1.19 | -0.804 (inactive) | -1.43 (inactive) | -1.44 (inactive) | -0.407 (inactive) | -1.07 (inactive) | 0.251 (inactive) | 0.737 (inactive) | -1.6 | 0.226 | 1.55 (inactive) | 0.421 | -1.5 | -2.35 (inactive) | -0.111 (inactive) | 0.114 (inactive) |
| COCCOC(=O)N1C(=O)[C@@]2(c3cc(C#CCC(C(=O)OC)C(=O)OC)ccc31)[C@H](c1ccccc1OCCO)N1[C@H](c3ccccc3)[C@H](c3ccccc3)OC(=O)[C@H]1[C@@H]2C(=O)N1CCc2cc(OC)c(OC)cc2C1 | 1.68 | 0.983 (inactive) | 1.58 (inactive) | -0.857 (inactive) | 1.45 (inactive) | 1.16 (inactive) | 0.252 (inactive) | -0.441 (inactive) | 1.78 | 0.314 | 0.201 (inactive) | 0.64 | -2.06 | 0.498 (inactive) | -0.122 (inactive) | 0.261 (inactive) |
| [N-]=[N+]=Nc1ccccc1[C@@H]1OC(c2ccc(OCCCO)cc2)=N[C@]1(CCS(=O)(=O)c1ccccc1)C(=O)N1CCOCC1 | -0.167 | 0.907 (inactive) | -0.638 (inactive) | 1.56 (inactive) | 0.507 (inactive) | 1.9 (inactive) | -0.311 (inactive) | 0.0945 (inactive) | -1.19 | 0.182 | 1.12 (inactive) | 0.731 | -2.09 | -1.96 (inactive) | 0.0445 (inactive) | 0.143 (inactive) |
| COCCOC(=O)N1C(=O)[C@@]2(c3cc(C#CCC(C(=O)OC)C(=O)OC)ccc31)[C@H](C(=O)N1CCCCCCC1)[C@H]1C(=O)O[C@H](c3ccccc3)[C@H](c3ccccc3)N1[C@@H]2c1ccc(OCCO)cc1 | 2.14 | 0.905 (inactive) | 0.281 (inactive) | -0.352 (inactive) | 1.3 (inactive) | 2.41 (inactive) | 0.027 (inactive) | 0.271 (inactive) | 0.437 | 0.611 | 0.968 (inactive) | 0.746 | -1.79 | -15.8 (active) | -0.479 (inactive) | -0.719 (inactive) |
| O=C1OCCC/C=C\[C@H]2OC34C=CCN(Cn5nnc6ccccc65)C(=O)[C@H]3N(CCCCCO)C(=O)[C@@H]4C12 (stereo partly drawn) | 0.502 | -0.419 (inactive) | 0.812 (inactive) | -1.01 (inactive) | 0.193 (inactive) | -0.564 (inactive) | 0.376 (inactive) | -0.0083 (inactive) | 0.692 | 0.178 | 0.145 (inactive) | 0.545 | 0.961 | -4.39 (inactive) | 0.812 (inactive) | 0.888 (inactive) |
| COC(=O)[C@@]1(Cc2ccc(F)cc2)[C@H]2c3cc(C(=O)N(C)C)n(CCc4ccccn4)c3C[C@H]2CN1C(=O)c1ccccc1 | 0.244 | 0.676 (inactive) | -0.309 (inactive) | -0.804 (inactive) | 0.0944 (inactive) | -0.182 (inactive) | 0.2 (inactive) | -1.02 (inactive) | 0.357 | 0.254 | 0.258 (inactive) | 0.234 | -1.21 | -2.89 (inactive) | -0.0308 (inactive) | 0.288 (inactive) |
| COC(=O)c1c(CC[C@@H](CO)NC(=O)N[C@@H](Cc2ccccc2)Cn2cc(C3(O)CCCCC3)nn2)oc(C(C)=O)c1C(=O)OC | -0.172 | -3.95 (inactive) | 1.37 (inactive) | -4.08 (inactive) | -0.452 (inactive) | -2.6 (inactive) | 1.05 (inactive) | 0.874 (inactive) | 0.428 | 0.0762 | 0.295 (inactive) | 0.536 | -2.48 | -5.32 (inactive) | -0.0682 (inactive) | -0.145 (inactive) |
| Cc1ccccc1C(O)C1C=CC2C(=O)N(C)C(=O)C2N1N1CCCCC1 (stereo not drawn) | -0.424 | 0.492 (inactive) | -1.24 (inactive) | -0.318 (inactive) | 0.723 (inactive) | -0.252 (inactive) | -0.751 (inactive) | -0.495 (inactive) | -1.64 | 0.124 | 0.547 (inactive) | 0.576 | 0.737 | -6.67 (inactive) | 0.193 (inactive) | -0.0403 (inactive) |
